In PubChem BioAssay (NCATS):
Records with an inconclusive call do not appear. Entries that show only a call come without a potency. The source made the active and inactive calls. The call rests on the fitted dose curve; in most records, active means well fitted curve in the direction sought with a large enough effect; inconclusive means small, poorly fitted or top-dose-only effect, or another doubt; inactive means no such curve, though single readings can be large; an effect the other way counts as inactive or inconclusive.

Assays:
[1] = molecular target: Aldehyde dehydrogenase, mitochondrial (Homo sapiens) (UniProt P05091); experiment: qHTS for Inhibitors of the Aldehyde Dehydrogenase Family (ALDH2) Primary screen (AID 2061308); further: nearly all actives have a fitted effect of over 55% in size
[2] = molecular target: Retinaldehyde dehydrogenase 3 (Homo sapiens) (UniProt P47895); experiment: qHTS for Inhibitors of the Aldehyde Dehydrogenase Family (ALDH1A3) Primary screen (AID 2061315)

Compound	Potency [1]	Potency [2]
COc1cc(-c2ccc3ncnc(NCCc4cnc[nH]4)c3c2)cc(OC)c1OC	inactive	inactive
Cc1cc(C)nc(NC(=S)N2CCN(c3ccccn3)CC2)c1	inactive	inactive
CC(=O)Nc1sc2cnccc2c1-c1nc2ccccc2s1	inactive	inactive
Cc1noc(C)c1-c1ccc2ncnc(NCC3CCN(C)CC3)c2c1	inactive	inactive
O=C(/C=C/c1ccccc1Cl)Nc1cccc([S+](=O)([O-])Nc2ccccc2F)c1	inactive	inactive
CC(=O)Nc1sc2c(c1-c1ncco1)CCNC2	inactive	inactive
O=C(Nc1ccc(Cl)c([N+](=O)[O-])c1)Nc1nnc(C2CCCCC2)s1	inactive	inactive
C[S+](=O)([O-])c1ccc(C(=O)OCC(=O)N2CCNC(=O)C2)cc1[N+](=O)[O-]	inactive	inactive
CC(=O)c1ccc(-c2csc(N3CCC(C(N)=O)CC3)n2)cc1	inactive	inactive
Fc1ccc(-c2c(P(=S)(c3ccccc3)c3ccccc3)n3ccccc3[n+]2C/C=C/c2ccccc2)cc1	inactive	inactive
COc1cccc(CNc2ccc(S(=O)(=O)Nc3ncccn3)cc2)c1O	inactive	inactive
COC(=O)C1=C(C)NC(COC(N)=O)=C(C(=O)OC(C)C)C1c1cccc(Cl)c1Cl (stereo not drawn)	inactive	inactive
CC(C)(C)OC(=O)Cc1nnc(-c2cc3ccccc3[nH]2)s1	inactive	inactive
Cc1cc(N[S+](=O)([O-])c2ccc(NC(=O)Cc3ccc4c(c3)OCCO4)cc2)no1	inactive	inactive
O=C(Nc1nc2cc(C(F)(F)F)ccc2s1)c1ccc(-c2cccc([N+](=O)[O-])c2)o1	inactive	inactive
N=c1c2c(ccn1CCCCc1ccccc1)Oc1ccc3ccccc3c1C2c1ccccc1 (stereo not drawn)	inactive	inactive
CCOC(=O)C1CCN(C(=O)C(C)(C)NC(=O)Nc2ccc(C#N)cc2)CC1	inactive	inactive

Compound	Potency [1]	Potency [2]
O=C(Nc1ccc(F)c(C(F)(F)F)c1)Nc1nnc(-c2ccncc2)o1	inactive	inactive
Cc1nc(CSc2ncnc3ccc(-c4ccc5c(c4)OCO5)cc23)cs1	inactive	inactive
Cc1cc2c(s1)c1cnn(Cc3ccc(C(F)(F)F)cc3)c(=O)c1n2C	inactive	inactive
c1cncc(CNc2ncnc3ccc(-c4ccc5c(c4)OCO5)cc23)c1	inactive	inactive
Cc1cc(C)n2ncc(C(=O)Nc3ccc(C)c(C)c3)c2n1	inactive	inactive
O=S(=O)(NCCCCNS(=O)(=O)c1c(F)cccc1F)c1ccc2c(c1)OCCO2	inactive	inactive
N#Cc1ccccc1Nc1ncc(-c2cccc3ccccc23)o1	inactive	inactive
O=C1CCCC2=C1C1(CCCC1)N=C(Nc1nc3cc(-c4ccccc4)ccc3o1)N2	inactive	inactive
Cc1ccc(-c2cc(C(=O)Nc3ccc(-c4nn[nH]n4)cc3)c3ccccc3n2)cc1C	inactive	inactive
CCCn1c(-c2ccc(F)cc2)nc2c(NCCCN(CCO)CCO)nc(C)nc21	inactive	inactive
COc1cc(Nc2nc(-c3ccncc3)nc3ccccc23)ccc1F	inactive	inactive
O=C(Nc1cncnc1)c1cccs1	inactive	inactive
COc1cccc(CNc2ncnc3ccc(-c4c(C)noc4C)cc23)c1	inactive	inactive
O=S(=O)(Nc1nccs1)c1ccc(NCc2ccc(Br)cc2O)cc1	inactive	inactive
Cc1ccc(S(=O)(=O)Nc2cnccc2C(=O)Nc2nc(-c3ccncc3)cs2)cc1	inactive	inactive
CCN(CC)CCCn1c(-c2ccccc2)nc2c(N(CCOC)CCOC)nc(C)nc21	inactive	inactive
CCCn1c(-c2ccc(F)cc2)nc2c(NCCCN3CCOCC3)nc(C)nc21	inactive	inactive
